Experimental data published in ChEMBL document CHEMBL1157539, “Thousands of chemical starting points for antimalarial lead identification” (Nature, 2010).

Legend:
Assay type in all cases: functional
Plasmodium falciparum [1] = assay: GSK_TCMDC: Inhibition of Plasmodium falciparum 3D7 in whole red blood cells, using parasite LDH activity as an index of growth. Test compounds present at 2uM
Plasmodium falciparum [2] = assay: GSK_TCMDC: Inhibition of Plasmodium falciparum Dd2 in whole red blood cells, using parasite LDH activity as an index of growth. Test compounds present at 2uM
HepG2 = assay: GSK_TCMDC: Percent inhibition of human HepG2 cell line. Test compounds present at 10uM.

| Structure (SMILES) | Inhibition (Plasmodium falciparum [1]) [%] | Inhibition (Plasmodium falciparum [2]) [%] | Inhibition (HepG2) [%] |
| --- | --- | --- | --- |
| COc1ccc2nccc([C@@H](O)CN3CCC(NCc4nc5c(cc4Cl)OCC(=O)N5)C(F)C3)c2c1.Cl (some centres undefined) | 84 | 29 | 4 |
| FC(F)(F)c1ccc2[nH]c(-c3ccc(-c4ccc(CN5CCN(c6cnccn6)CC5)cc4)cc3)nc2c1.O=C(O)C(F)(F)F | 99 | 50 | 21 |
| C[C@@H](CC1CCCCC1)OC(=O)N(C)[C@@H]1CCN(C#N)C1 | 95 | 96 | 5 |
| CCn1cc(C(=O)O)c(=O)c2cc(F)c(N3CCN(S(=O)(=O)c4ccc(N)cc4)CC3)cc21 | 90 | 79 | 0 |
| CC(C)N(CCOc1ccc2c(c1)N(C(=O)Nc1cc(Br)cc(C(F)(F)F)c1)CC2)C(C)C.O=C(O)C(F)(F)F | 100 | 100 | 8 |
| Cc1ccc(F)cc1S(=O)(=O)Nc1cccc(CCN2CCC(N3CCCCC3)CC2)c1 | 96 | 9 | 15 |
| c1csc(-c2nc(NCC3CCCO3)ncc2-c2ccsc2)n1 (centres undefined) | 89 | 83 | 0 |
| Nc1nc(N)c2c(CCc3ccc4ccccc4c3)cccc2n1 | 100 | 6 | 56 |
| CC(C)(C)c1ccc(OCC(=O)NC2CCN(c3ccnc4cc(Cl)ccc34)C2)cc1.O=C(O)C(F)(F)F (centres undefined) | 98 | 100 | 17 |
| COc1ccc(-c2nc(NC(=O)CS(=O)(=O)c3ccc(C)cc3)sc2C)cc1 | 100 | 94 | 56 |
| C[C@H](Cc1ccc(Oc2ccc(C[C@@H](C)NC[C@H](O)c3cccc(Cl)c3)cc2)cc1)NC[C@H](O)c1cccc(Cl)c1.Cl | 100 | 96 | 99 |
| Cc1cccc2nc(-c3cccc(-c4cccc(NC(=O)c5ccoc5)c4)c3)[nH]c12 | 99 | 71 | 19 |
| N=C(N)NN=CC(=O)Nc1cccc(C(F)(F)F)c1.O=S(=O)(O)O | 99 | 25 | 21 |
| Cl.O=C(C=Cc1cccs1)N(CCCn1ccnc1)c1nc2ccc(F)cc2s1 | 98 | 28 | 0 |
| O=C1C(=Cc2c(O)ccc3ccccc23)SC(=NCc2ccccc2)N1Cc1ccccc1 | 98 | 98 | 0 |
| CN(C)Cc1c(O)ccc2oc(Cc3ccccc3)cc12.Cl | 99 | 94 | 0 |
| Br.COc1cccc(OC)c1OCCCON1C(=N)N=C(N)NC1(C)C | 95 | 96 | 53 |
| O=C(O)C(F)(F)F.O=S(=O)(NCCN1CCCC1)c1ccc(-c2ccc(CNC3Cc4ccccc4C3)cc2)s1 | 100 | 97 | 47 |
| CN(C)Cc1c(O)ccc2[nH]c(-c3ccc(F)cc3F)nc12 | 99 | 17 | 4 |
| CCN(CCCN1CCCCC1)c1cc(C)nc(Nc2ccc(C)c(Br)c2)n1.O=C(O)C(F)(F)F | 100 | 98 | 42 |
| Cc1cc(NC(=O)Nc2ccc3sccc3c2)c2ccccc2n1 | 99 | 57 | 41 |
| O=C(/C=C/c1ccc(Cl)c(Cl)c1)NCCCCCCN1CCCN(C(=O)Nc2ccc(F)c(Cl)c2)CC1 | 98 | 1 | 30 |
| CN1CCN(c2cccc(-c3nnc(-c4ccc(OCC(=O)NCc5ccc(C(F)(F)F)cc5)c([N+](=O)[O-])c4)o3)c2)CC1 | 90 | 44 | 35 |
| FC(F)(F)c1ccc2[nH]c(-c3ccc(-c4cccc(CN5CCC(CCN6CCCCC6)CC5)c4)cc3)nc2c1.O=C(O)C(F)(F)F | 100 | 96 | 100 |
| Cc1ccc(C2CCN(CCCCNC(=O)c3ccc(NC(=O)c4ccc(Cl)cc4)cc3)CC2)c(OCC(F)(F)F)c1 | 99 | 84 | 32 |
| CC(C)n1c(CC2CCN(CC3CCN(C(=O)/C=C/c4ccc(Cl)c(Cl)c4)CC3)CC2)nc2ccccc21 | 100 | 23 | 19 |
| O=C(NCCc1ccc(Cl)c(Cl)c1)[C@@H]1CCCN1C(=O)c1ccc(O)c(-c2ccc(Cl)c(Cl)c2)c1 | 99 | 99 | 0 |
| CCOc1ccc(-c2nonc2NC(=O)c2ccco2)cc1OCC | 97 | 77 | 3 |
